Calls of active or inactive are those of the source. Rule for the calls: active = hit-call score of the fitted dose curve at least 0.9, where 1 is the maximum; inactive = score below 0.9.
Experiments:
[1] = read-out: Vascular cell adhesion molecule 1 (VCAM1), VCAM1 (gene 7412); experiment: BSK_CASM3C_VCAM1: BioMAP Diversity Plus: CASM3C Assay for Vascular cell adhesion molecule 1 (VCAM1) Biomarker Activity (AID 2283055); settings: primary human coronary artery smooth muscle cells; actives raise or lower the signal;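 note: VCAM-1 protein level quantified by ELISA on the cells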
[2] = read-out: Collagen III, COL3A1 (gene 1281); experiment: BSK_hDFCGF_CollagenIII: BioMAP Diversity Plus: hDFCGF Assay for Collagen III Biomarker Activity (AID 2283056); settings: primary human foreskin fibroblasts; actives raise or lower the signal
In short: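 Human foreskin primary fibroblasts were exposed to test chemicals for 24 h, after which collagen III was quantified by ELISA. Activity was fitted bidirectionally against DMSO as negative control and baseline.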

[3] = read-out: Epidermal growth factor receptor (EGFR), EGFR (gene 1956); experiment: BSK_hDFCGF_EGFR: BioMAP Diversity Plus: hDFCGF Assay for Epidermal growth factor receptor (EGFR) Biomarker Activity (AID 2283057); settings: primary human foreskin fibroblasts; actives raise or lower the signal
In short: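 Cell-based multiplexed assay in primary human foreskin fibroblasts. EGFR is read by ELISA 24 h after treatment and compared with DMSO controls.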

[4] = read-out: Interleukin-8 (IL8), CXCL8 (gene 3576); experiment: BSK_hDFCGF_IL8: BioMAP Diversity Plus: hDFCGF Assay for Interleukin-8 (IL8) Biomarker Activity (AID 2283058); settings: primary human foreskin fibroblasts; actives raise or lower the signal
In short: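 hDFCGF human dermal fibroblasts; 24 h chemical exposure; IL-8 by ELISA; bidirectional curve fit vs DMSO baseline; gain or loss of signal scored.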

[5] = BSK_hDFCGF_Proliferation: Cell Proliferation Assessment in the BioMAP Diversity Plus: hDFCGF Assay (AID 2283059); settings: primary human foreskin fibroblasts;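 note: curves fitted for both rise and fall of signal versus DMSO baseline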
In short: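 This proliferation readout used SRB total-protein staining of human foreskin fibroblasts […], normalized to DMSO with bidirectional curve fitting.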

[6] = BSK_hDFCGF_SRB: Viability Assessment in the BioMAP Diversity Plus: hDFCGF Assay (AID 2283061); settings: primary human foreskin fibroblasts;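 note: cells exposed to compound for 24 h before the read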
In short: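 Human foreskin primary fibroblasts were treated with compound and assessed 24 h after dosing. Total protein was measured by sulforhodamine B staining (0.1% SRB after 10% TCA fixation, 560 nm read) as a cytotoxicity marker, with bidirectional fitting against DMSO baseline.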

[7] = read-out: TIMP metallopeptidase inhibitor 1 (TIMP1), TIMP1 (gene 7076); experiment: BSK_hDFCGF_TIMP1: BioMAP Diversity Plus: hDFCGF Assay for TIMP metallopeptidase inhibitor 1 (TIMP1) Biomarker Activity (AID 2283062); settings: primary human foreskin fibroblasts; actives raise or lower the signal
In short: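 Primary human foreskin fibroblasts in the hDFCGF system were dosed with compound for 24 h, then TIMP-1 was measured by ELISA. Activity was fitted bidirectionally relative to DMSO control; parallel SRB staining assessed cytotoxicity.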

[8] = read-out: Matrix Metallopeptidase 1 (MMP1), MMP1 (gene 4312); experiment: BSK_hDFCGF_MMP1: BioMAP Diversity Plus: hDFCGF Assay for Matrix Metallopeptidase 1 (MMP1) Biomarker Activity (AID 2283064); settings: primary human foreskin fibroblasts; actives raise or lower the signal
In short: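 MMP1 levels quantified by ELISA 24 h after dosing human dermal fibroblast cultures, with parallel SRB total-protein staining for overt cytotoxicity. Data fitted in both directions against DMSO baseline.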

[9] = read-out: Vascular cell adhesion molecule 1 (VCAM1), VCAM1 (gene 7412); experiment: BSK_hDFCGF_VCAM1: BioMAP Diversity Plus: hDFCGF Assay for Vascular cell adhesion molecule 1 (VCAM1) Biomarker Activity (AID 2283065); settings: primary human foreskin fibroblasts; actives raise or lower the signal;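 for AC50: VCAM-1 protein level quantified by ELISA after 24 h chemical exposure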
In short: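 Primary human foreskin fibroblasts (hDFCGF system) were dosed with chemical and VCAM-1 was measured by ELISA 24 h later. Bidirectional curve fitting used DMSO as negative control and activity baseline.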

[10] = read-out: Plasminogen activator inhibitor-1 (PAI1), SERPINE1 (gene 5054); experiment: BSK_hDFCGF_PAI1: BioMAP Diversity Plus: hDFCGF Assay for Plasminogen activator inhibitor-1 (PAI1) Biomarker Activity (AID 2283066); settings: primary human foreskin fibroblasts; actives raise or lower the signal
In short: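 Human skin fibroblast cultures receive chemical for 24 h before PAI-1 is measured by ELISA; signal changes are fitted bidirectionally against DMSO-treated wells.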

[11] = read-out: Intercellular Adhesion Molecule 1 (ICAM1), ICAM1 (gene 3383); experiment: BSK_KF3CT_ICAM1: BioMAP Diversity Plus: KF3CT Assay for Intercellular Adhesion Molecule 1 (ICAM1) Biomarker Activity (AID 2283067); settings: primary human keratinocytes with fibroblasts; actives raise or lower the signal
In short: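 Human keratinocyte plus foreskin fibroblast primary co-culture was exposed to chemical for 24 h. ICAM-1 was then quantified by ELISA, and the data were fit bidirectionally against DMSO as the negative control and baseline.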

[12] = read-out: Interferon-gamma inducible Protein 10 (IP10), CXCL10 (gene 3627); experiment: BSK_KF3CT_IP10: BioMAP Diversity Plus: KF3CT Assay for Interferon-gamma inducible Protein 10 (IP10) Biomarker Activity (AID 2283068); settings: primary human keratinocytes with fibroblasts; actives raise or lower the signal
In short: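 Signal is secreted/surface IP-10 by ELISA in a human primary skin co-culture of keratinocytes and foreskin fibroblasts, taken 24 h post-dosing; DMSO served as negative control.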

[13] = BSK_KF3CT_SRB: Viability Assessment in the BioMAP Diversity Plus: KF3CT Assay (AID 2283069); settings: primary human keratinocytes with fibroblasts
In short: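 Cytotoxicity was gauged by SRB staining (0.1% SRB, 10% TCA fixation, 560 nm) of parallel cultures at 24 h. The cells were primary human skin keratinocytes co-cultured with fibroblasts, and activity was fitted in both directions against DMSO.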

[14] = read-out: Interleukin-1 alpha (IL1a), IL1A (gene 3552); experiment: BSK_KF3CT_IL1a: BioMAP Diversity Plus: KF3CT Assay for Interleukin-1 alpha (IL1a) Biomarker Activity (AID 2283070); settings: primary human keratinocytes with fibroblasts; actives raise or lower the signal
In short: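 IL-1a was detected by ELISA 24 h after chemical treatment of a co-culture of human skin keratinocytes and foreskin fibroblasts. Gain or loss of signal was fitted against the DMSO baseline.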

[15] = read-out: TIMP metallopeptidase inhibitor 2 (TIMP2), TIMP2 (gene 7077); experiment: BSK_KF3CT_TIMP2: BioMAP Diversity Plus: KF3CT Assay for TIMP metallopeptidase inhibitor 2 (TIMP2) Biomarker Activity (AID 2283071); settings: primary human keratinocytes with fibroblasts; actives raise or lower the signal
In short: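 Measurements come from ELISA detection of TIMP-2 at 24 hours in a dosed human keratinocyte and foreskin fibroblast co-culture. DMSO serves as negative control and baseline.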

[16] = read-out: C-C motif chemokine 2 (Homo sapiens) (UniProt P13500); experiment: BSK_KF3CT_MCP1: BioMAP Diversity Plus: KF3CT Assay for Monocyte Chemoattractant Protein 1 (MCP1/CCL2) Biomarker Activity (AID 2283073); settings: primary human keratinocytes with fibroblasts; actives raise or lower the signal
In short: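 Human keratinocyte plus foreskin fibroblast primary co-culture exposed to chemical for 24 h. MCP-1 levels measured by ELISA. Bidirectional curve fitting relative to DMSO negative control as baseline.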

[17] = read-out: Matrix Metallopeptidase 9 (MMP9), MMP9 (gene 4318); experiment: BSK_KF3CT_MMP9: BioMAP Diversity Plus: KF3CT Assay for Matrix Metallopeptidase 9 (MMP9) Biomarker Activity (AID 2283074); settings: primary human keratinocytes with fibroblasts; actives raise or lower the signal;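 for AC50: MMP9 protein level quantified by ELISA in the co-culture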
In short: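 MMP-9 quantified by ELISA after 24 h chemical treatment of primary human skin keratinocyte/fibroblast co-cultures; gain or loss fitted against DMSO, with parallel SRB staining (0.1% SRB, 560 nm) for overt cytotoxicity.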

[18] = read-out: Transforming growth factor beta 1 (TGFb1), TGFB1 (gene 7040); experiment: BSK_KF3CT_TGFb1: BioMAP Diversity Plus: KF3CT Assay for Transforming growth factor beta 1 (TGFb1) Biomarker Activity (AID 2283072); settings: primary human keratinocytes with fibroblasts; actives raise or lower the signal
In short: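 TGF-b1 ELISA on a 24 h dosed co-culture of human keratinocytes and foreskin fibroblasts; cytotoxicity tracked in parallel cultures by SRB staining.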

Measured: AC50

CC(C)N(C(=O)CCl)c1ccccc1
active: [1] 4390 nM | [2] 1690 nM | [4] 13300 nM | [5] 2450 nM | [6] 3030 nM | [7] 2980 nM | [8] 11400 nM | [9] 1430 nM | [10] 4770 nM | [11] 28500 nM | [12] 20000 nM | [13] 27100 nM | [15] 14200 nM | [16] 11100 nM
inactive: [3] | [14]

OCCCCO
inactive: [1] | [2] | [3] | [4] | [5] | [6] | [7] | [8] | [9] | [10] | [11] | [12] | [13] | [14] | [15] | [17]

Cc1c([N+](=O)[O-])c(C)c([N+](=O)[O-])c(C(C)(C)C)c1[N+](=O)[O-]
active: [5] 31400 nM | [10] 29500 nM | [12] 32400 nM | [16] 34000 nM | [17] 31100 nM
inactive: [1] | [2] | [3] | [4] | [6] | [7] | [8] | [9] | [11] | [13] | [14] | [15]

[Cl][Sn]([c]1ccccc1)([c]1ccccc1)[c]1ccccc1
active: [1] 396 nM | [2] 500 nM | [4] 123 nM | [5] 54.2 nM | [6] 233 nM | [7] 158 nM | [8] 103 nM | [9] 99.6 nM | [10] 114 nM | [11] 334 nM | [12] 140 nM | [13] 183 nM | [14] 127 nM | [15] 209 nM | [18] 62.2 nM | [16] 190 nM
inactive: [3]

O=S(=O)(C(Cl)(Cl)Cl)C(Cl)(Cl)Cl
active: [1] 1410 nM | [2] 2270 nM | [3] 1550 nM | [4] 3560 nM | [5] 83.1 nM | [6] 1520 nM | [7] 1720 nM | [8] 2800 nM | [9] 2020 nM | [10] 1110 nM | [11] 2150 nM | [12] 2990 nM | [13] 2480 nM | [14] 1670 nM | [15] 2250 nM | [16] 2370 nM

N#Cc1cccnc1
inactive: [1] | [2] | [3] | [4] | [5] | [6] | [7] | [8] | [9] | [10] | [11] | [12] | [13] | [14] | [15] | [16] | [17]
